Screening data as filed in PubChem.
This is a sample that favours compounds with a hit; in the whole collection about 21% have one here.
Cycloheximide cs = Cycloheximide Counterscreen for Small Molecule Inhibitors of Shiga Toxin; cell reporter, cycloheximide protein synthesis inhibition counterscreen; max response, %; 300,000 tested, 12% active; AID 2314, 2010; in the data active = max response mostly above about 13%, no sharp cut-off; inactive = mostly below about 14%; also: read at 38.3 µM for the half of the compounds with a filed dose
Pf growth 96h = Primary qHTS for delayed death inhibitors of the malarial parasite plastid, 96 hour incubation. P. falciparum luciferase reporter growth, 96 h. Potency, µM (top dose mostly 28.7 µM), actives largely listed as inhibitors. 320,000 tested, 6.9% active
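Infected RBCs, 2% Hct / 0.05% parasitemia final; luciferase-reporter P. falciparum; cpd 96 h, 37 C, 5% CO2; luciferase detection reagent; luminescence.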
NS1 inh = qHTS Assay for Inhibitors of Influenza NS1 Protein Function | Potency, µM (doses to about 46.1 µM) | 270,000 tested, 0.4% active; calls by dose curve; also: actives are rising curves; nearly all actives have a fitted effect of over 50% in size
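Read-out: OD600 growth recovery of NS1-expressing budding yeast. Cells grown overnight at 30C in -URA glucose medium, washed, resuspended and diluted 1:100 in 2% galactose assay medium, pH 6.0. Same strain lacking NS1 served as positive control.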
FBPA Giardia inh = qHTS Assay for Inhibitors of Fructose-1,6-bisphosphate Aldolase from Giardia Lamblia | 290,000 tested, 0.71% active | purified Giardia FBPA | AID 2451, 2010 | Potency, µM (highest dose often 59.6 µM), usual class: inhibitors | A8B2U2; also: nearly all actives have a fitted effect of over 55% in size
Target sequence (A8B2U2 whole entry, looked up): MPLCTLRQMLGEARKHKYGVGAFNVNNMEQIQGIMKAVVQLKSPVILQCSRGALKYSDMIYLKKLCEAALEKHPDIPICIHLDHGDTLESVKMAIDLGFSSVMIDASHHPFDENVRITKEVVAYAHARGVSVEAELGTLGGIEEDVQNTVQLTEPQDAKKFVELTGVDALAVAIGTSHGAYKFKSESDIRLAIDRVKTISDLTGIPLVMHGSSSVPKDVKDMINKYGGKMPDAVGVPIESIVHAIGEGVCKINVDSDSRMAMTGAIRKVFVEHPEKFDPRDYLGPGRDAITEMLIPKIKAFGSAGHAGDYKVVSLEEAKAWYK
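40 nM FBPA preincubated 10 min at RT with compound (up to 57.5 uM final), then substrate plus GAPDH/TPI/NAD/arsenate coupling and diaphorase/resazurin added. Fluorescence read after 20 min at RT, 525/598 nm.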
Shiga toxin inh = A qHTS for Small Molecule Inhibitors of Shiga Toxin | inhibition, % at 38.7 µM | Vero cells, Shiga toxin protein synthesis inhibition reporter | AID 2315, 2010 | 290,000 tested, 9.2% active; in the data active = inhibition mostly above about 28%, no sharp cut-off; inactive = mostly below about 43%
Pf growth 48h = Primary qHTS for delayed death inhibitors of the malarial parasite plastid, 48 hour incubation. P. falciparum luciferase growth in erythrocytes, 48 h. Potency, µM (series often up to 28.7 µM), actives largely listed as inhibitors. 310,000 tested, 5.9% active. AID 504832, 2011
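Erythrocytes infected with P. falciparum carrying an integrated firefly luciferase reporter (2% hematocrit, 0.1% parasitemia final) were exposed to compounds in RPMI 1640 with 0.5% Albumax at 37 C, 5% CO2. Growth inhibition was scored as reduced luminescence.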
Hits are given with their value; n = inactive; u = inconclusive; x = no result shown; [ ] = remark or other dose. Unless noted, calls follow the shape of the dose curve; as a rule, active = well fitted curve in the direction sought with a large enough effect; inconclusive = small, poorly fitted or top-dose-only effect, or another doubt; inactive = no such curve, though single readings can be large; an effect the other way counts as inactive or inconclusive.

SMILES	Cycloheximide cs	Pf growth 96h	NS1 inh	FBPA Giardia inh	Shiga toxin inh	Pf growth 48h
O=S(=O)(NC(=S)NC1CCCCC1)c1ccc(Br)cc1	n	n	x	n	n	n
Cc1ccc2nc(NC(=O)CCNS(=O)(=O)c3ccc(Br)s3)sc2c1	25.6	n	n	n	n	n
C=CCN(C(=O)CCC(=O)Nc1cc(C)on1)C(C(=O)NC1CCCC1)c1ccc(CC)cc1 (stereo not given)	n	n	n	n	n	u
N=c1ccn(Cc2cccc(F)c2)cc1	n	n	n	n	n	2.3µM
O=C(Nc1ccc2c(c1)OCO2)c1ccncc1	n	u	n	n	n	n
CN(C)CCCO[C@H]1C([C@H](O)CO)O[C@@H]2OC(C)(C)O[C@@H]21 (stereo not given in full)	x	x	n	n	x	x
O=C(NCCC1=CCCCC1)c1cnc2n(c1=O)CCS2	41	n	n	n	41	n
CCOC(=O)C1CCCN(c2c(Nc3cccc(C)c3)c(=O)c2=O)C1 (stereo not given)	n	8.3µM	n	n	n	x
COc1ccc(OC)c(-c2cc(C(=O)NCc3ccc(Cl)cc3)no2)c1	n	n	x	n	n	n
COc1cccc(O)c1O	x	x	x	18µM	x	x
Cc1c(C(=O)N2CCC3(CC2)OCCO3)oc2ccc(S(=O)(=O)N3CCOCC3)cc12	n	u	n	n	n	n
COc1ccc(/C=C/C(=O)c2c(O)c(OC)c3occc3c2OC)cc1	14.7	n	n	n	n	u
O=C1CC(Cc2ccccc2)C(=O)N1Cc1ccco1 (stereo not given)	n	12µM	u	n	n	u
COc1cc(/C=N/Nc2ccccn2)ccc1O	49	n	n	n	74	n
Cc1cc(N)n(-c2nc3ccccc3s2)n1	n	n	n	n	n	u
CC(C)(C)Nc1nc(N2CCCC2)nc(N2CCCC2)n1	n	n	n	n	n	u
COc1ccc(/C=N/NC(=O)CN(C2=NS(=O)(=O)c3ccccc32)c2ccccc2)cc1	n	n	n	n	n	n
COc1ccc(-c2c(C)nc3c(-c4ccsc4)cnn3c2N)cc1	33.3	n	n	n	85.2	n[0.00184 µM]
Clc1ccc(-n2ncc3c(NCCN4CCOCC4)ncnc32)cc1	43.3	n	n[9.22 µM]	n	121.0	n
Cc1ccccc1C(=O)NC1CCN(Cc2ccccc2)CC1	n	n	n	n	n	n
COc1cc(N/C(N)=N/c2nc(C)cc(C)n2)cc(OC)c1	n	10.4µM	n	n	n	u
CCCSc1nc(SCC(=O)NCc2ccccc2)c2c3c(sc2n1)COC(C)(CC)C3 (stereo not given)	n	14.7µM	n	n	n	u
COc1ccccc1/C=N/n1cnnc1	n	x	n	n	n	n
CN(CC(=O)Nc1ccc(F)c(F)c1F)C(=O)C1=NN(c2ccccc2)C(=O)CC1	x	n	x	x	x	n
CC(C)(C)c1ccc(NC(=O)Nc2ccc(F)cc2)cc1	42.0	n	n	n	68.4	u
SMILES	Cycloheximide cs	Pf growth 96h	NS1 inh	FBPA Giardia inh	Shiga toxin inh	Pf growth 48h
Cc1ccc(C)c2[nH]c(=O)c(C(c3nnnn3Cc3ccco3)N3CCc4ccccc4C3)cc12 (stereo not given)	26.5	6.57µM	u	u	77.8	11.7µM
O=C(N/N=C\c1ccccc1OCc1ccccc1)c1ccco1	31.8	u	n	n	39.9	8.28µM
CCOC(=O)c1c(N)sc2c1CCN(Cc1ccccc1)C2	n	0.95µM	x	18µM	n	3.8µM
C/C(=N\NC(=O)c1cccc(O)c1)c1ccc(NC(=O)Cc2ccccc2)cc1	34	n	n	x	69	n
Nc1cc(=O)nc(SCC(=O)N2CCN(c3ccccc3)CC2)n1-c1ccc(F)cc1	n	n	n	n	n	u
C=CCOC(=O)C1=C(C)NC(SCC(=O)NC(=O)OCC)=C(C#N)C1c1cccnc1 (stereo not given)	n	n	n	n	n	10µM
Cc1ccc(S(=O)(=O)N(C)C)cc1NC(=O)COc1ccccc1C(=O)Nc1ccccc1	x	u	x	x	x	11.7µM
CCn1c(SCC(=O)c2cc(C)n(C)c2C)nnc1-c1ccccc1	n	u	n	n	n	x
COc1ccccc1N1CCN(/N=C/c2cccc(O)c2)CC1	29.0	n	n	n	85.5	n
CCOC(=O)CCNC(=O)Nc1cc2nc(C)n(Cc3cccc(Cl)c3)c2nc1C	n	n	n	n	n	x
O=C1NC(=O)[C@]2(Cc3ccccc3N3CCN(c4ccccc4)CC32)C(=O)N1Cc1ccccc1 (stereo not given in full)	30.1	9.28µM	n	n	54.3	u
CC1Cc2ccccc2N1C(=O)COC(=O)c1ccc(Cl)nc1 (stereo not given)	n	n	n	n	n	n[5.75 µM]
CCN(CC(=O)NCc1ccc(Cl)cc1)C(=O)CSCC(=O)Nc1ccc(OC)cc1	x	n	x	x	x	u
CC(C)(C)c1ccc(Cn2c(=O)cnc3ccccc32)cc1	38.2	u	n	n	89.6	u
CC(C)c1ccc(NC(=O)[C@H](NC(=O)[C@@H]2Cc3ccccc3CN2)c2ccccc2)cc1	34	u	n	x	n	u
Cc1cccc(NS(=O)(=O)c2ccc3[nH]c(=O)[nH]c3c2)c1C	n	n	n	n	n	n
O=C(NCc1c(F)cccc1F)c1cc(COc2c(F)cccc2F)on1	26.3	u	n	n	96.5	n
CC(C)CC(=O)Nc1ccc2c(c1)OCO2	n	n	n	n	n	n
Cc1ccc(C(=O)NNC(=O)c2csc(N3CCOCC3)n2)s1	x	n	x	x	x	n
Clc1ccc(C[n+]2c(-c3ccccc3)cc(-c3ccccc3)cc2-c2ccccc2)cc1	x	0.33µM	x	x	x	0.37µM
COc1ccc(NS(=O)(=O)c2ccc(-c3coc(C)n3)cc2)cc1	n	n	n	n	n	n
Cc1oc2ccc(O)cc2c1C(=O)OC(C)C	21.9	n	n	n	n	n
COc1cccc(/C=C2\SC(=S)N(NS(=O)(=O)c3ccccc3)C2=O)c1OC	n	n	n	u	n	n
COc1nc(N=C(N)N)nc2ccc(C)cc12	n	u	n	n	n	2.6µM
N#Cc1ccccc1CSc1ccc(-c2nc3ccccc3[nH]2)cn1	47	u	n	n	79	u
SMILES	Cycloheximide cs	Pf growth 96h	NS1 inh	FBPA Giardia inh	Shiga toxin inh	Pf growth 48h
COc1ccc(-n2c(Cc3cccn3C)nnc2SCC(=O)Nc2ccccc2)cc1	n	u	n	n	n	11.7µM
Cc1ccc(NC(=O)N(Cc2ccco2)Cc2cc3cc(C)cc(C)c3nc2Cl)cc1	27	u	u	n	48	u
O=C(COC(=O)/C=C/c1cc(Br)ccc1F)Nc1ccc2[nH]c(=O)[nH]c2c1	x	n	x	x	x	n
COc1ccc(CNC(=O)c2ccc(C(C)(C)C)cc2)cc1	64	n	n	n	91	n
CN(CC(=O)Nc1c(Cl)cccc1Cl)C(=O)CCC(=O)c1ccccc1	x	n	x	x	x	u
O=C(NC(=S)Nc1ccccc1)c1ccc(Br)o1	36	n	n	n	79	n
